We go through 40 compounds from ChEMBL document CHEMBL1157539, “Thousands of chemical starting points for antimalarial lead identification” (Nature, 2010).

SMILES strings stand for the structures.

The first experiment deals with Plasmodium falciparum. The experiment can be described thus: GSK_TCMDC: Inhibition of Plasmodium falciparum Dd2 in whole red blood cells, using parasite LDH activity as an index of growth. Test compounds present at 2uM. Type of experiment: functional.
`COc1ccc(CNCc2ccsc2)cc1-c1ccc(S(=O)(=O)NCCN2CCCC2)s1.O=C(O)C(F)(F)F` displayed an Inhibition of 34%.
The same measure, in the same setting: for `N=C(NCc1ccccc1)Nc1nc(-c2ccc(OCCCn3ccnc3)cc2)cs1` the value was 55%; for `CC(=O)Nc1ccc(CN(C)C2CCN(c3cc(NC(=O)c4cccc(C)c4)ccn3)CC2)cc1.O=C(O)C(F)(F)F`, 13%; for `Cl.O=C(NC1CCC(CCN2Cc3ccc(Br)cc3C2)CC1)c1cccc(-c2cccnc2)c1` (stereo not given), 73%.
The same measure, in the same setting: the value for `O=C(Nc1cccc(Oc2ccccc2)c1)N[C@H]1CCN(Cc2ccc(OCCCN3CCCCC3)cc2)C1` was 70%; that for `Cc1cc(NS(=O)(=O)c2cccc(C(C)N3CCC(N4CCCC4)CC3)c2)ccc1C(C)C` (stereo not given) was 53%; that for `[O-][s+]1c(Cl)c(-c2ccc(Cl)cc2)c2ccc(Cl)cc21` (stereo not given) was 99%.
Still for that read-out and setting: the value for `Cc1ccc(C(=O)Nc2ccc(C)c(OC3CCN(Cc4ccco4)C3)c2)cc1.O=C(O)C(F)(F)F` (stereo not given) was 49%.
For the compound `CCCCN(CCCC)CCNC(=O)c1ccc(-c2nc3cc(Cl)ccc3[nH]2)c(OCC)c1`, the Inhibition came out at 80%.
Still for that read-out and setting: the value for `CN(C(=O)Nc1ccc(F)cc1)C1CCN(CCCCCNC(=O)/C=C/c2ccc(Cl)c(Cl)c2)CC1` was 0%.
Still for that read-out and setting: for `N#CC(c1ccc(Cl)cc1)c1ccc2c(C(F)(F)F)cc(C(F)(F)F)nc2n1` (stereo not given) the value was 54%.
Take `CC(C)CNc1c2c(nc3cnn(-c4c5c(nc6cn[nH]c46)CCCC5)c13)CCCC2`: the Inhibition turned out to be 0%.
Turning to `C=Cc1sc(CNCCCNc2cc(=O)c3ccccc3[nH]2)c(C)c1Br`, the Inhibition was 35%.
The same measure, in the same setting: the value for `COc1ccc(Cl)cc1S(=O)(=O)Nc1cccc(CCN2CCC(N3CCCCC3)CC2)c1` was 9%.
Same read-out and setting: for `Br.c1cc(Nc2nc(-c3ccc(-c4csc(Nc5ccncc5)n4)cc3)cs2)ccn1` the value was 99%.
On to `C=CCNc1cc(-c2ccccn2)nc(-c2ccccn2)n1`, for which the Inhibition stood at 79%.
`NCC1CCCN1Cc1ccc(-c2ccc(-c3nc4cc(C(F)(F)F)ccc4[nH]3)s2)cc1.O=C(O)C(F)(F)F` (stereo not given) showed an Inhibition of 97%.
On to `COc1ccc2c(-c3ccccc3)noc2c1`, for which the Inhibition was found to be 34%.
Same read-out and setting: for `Cl.O=c1cc(NCCCNC2CCOc3c(Cl)cc(Cl)cc32)[nH]c2ccccc12` (stereo not given) the value was 88%; for `CCOC(=O)N1CCN(CCCNc2c3ccccc3nc3ccccc23)CC1.Cl`, 20%; for `Cn1cnc(CCNC(=O)c2ccc(-c3cccc(-c4nc5cc(F)ccc5[nH]4)c3)cc2)c1`, 24%.
The same measure, in the same setting: for `NC(=O)c1ccccc1OCC(=O)Nc1ccc(-c2cccc(-c3nc4cc(C(F)(F)F)ccc4[nH]3)c2)cc1` the value was 11%; for `COc1cc2nc(NCc3ccccc3)nc(NCc3ccccc3)c2cc1OC`, 100%; for `CC(C)(C)CCN1CCC(CNC(=O)c2cc(-c3cccc(Cl)c3)cs2)C1.O=C(O)C(F)(F)F` (stereo not given), 13%.
The compound `CCOc1cc2ncnc(Nc3ccc(OCc4ccccc4Br)c(OC)c3)c2cc1OCC.Cl` came in with an Inhibition of 82%.
`Cc1cccc(CNc2nc(C)cc(NCCC(=O)NCCOc3ccccc3)n2)c1.O=C(O)C(F)(F)F`: the Inhibition stood at 14%.
Same read-out and setting: the value for `O=C(O)C[C@H](NC(=O)c1cc(-c2ccc3c(c2)OCO3)no1)C(=O)O.O=C(O)C[C@H](NC(=O)c1conc1-c1ccc2c(c1)OCO2)C(=O)O` was 0%.
Still for that read-out and setting: for `Br.CC(CON1C(N)=NC(N)=NC1(C)C)c1ccc(Cl)cc1Cl` (stereo not given) the value was 95%; for `CCc1cn(CCOC)c2ccc(C(=O)N[C@@H](Cc3ccccc3)[C@H](O)CNC(C)(C)CCCC(C)C)cc12.O=CO`, 98%.
As for `COc1cc2c(cc1OC)CC(NCCCCCCNCCc1ccc(Cl)cc1)CC2.Cl` (stereo not given), the Inhibition is recorded as 0%.
The same measure, in the same setting: for `COc1cccc2c(N/N=C/c3ccccc3[N+](=O)[O-])cc(C)nc12` the value was 32%.
On the same count and under the same terms, the value for `Cc1cc(NCCC(=O)NCCOc2ccccc2)nc(Nc2ccccc2)n1.O=C(O)C(F)(F)F` was 55%; that for `COc1ccc2nc(Nc3nc(-c4ccccn4)cs3)sc2c1` was 94%.
The same measure, in the same setting: the value for `COc1ccc(NC(=O)[C@H](Cc2ccccc2)Nc2cc(C)nc(NCCc3ccccn3)n2)cc1.O=C(O)C(F)(F)F` was 39%; that for `O=C(Nc1ccc2ccccc2n1)c1ccccc1-c1ccccc1` was 83%; that for `CO/C(=C\C=C\c1cc2cc(Cl)c(Cl)cc2[nH]1)C(=O)NCCCN1CC(C)N(C)CC1C` (stereo not given) was 73%.
In turn, `COc1ccc2nccc([C@@H](O)CN3CCC(NC(=O)c4nc(Cl)c(Cl)c(N)c4Cl)CC3)c2c1.CS(=O)(=O)O` registered an Inhibition of 17%.
Same read-out and setting: for `C[C@H](NC(=O)c1cc(-c2ccc(C(C)(C)C)cc2)no1)C(=O)O.C[C@H](NC(=O)c1conc1-c1ccc(C(C)(C)C)cc1)C(=O)O` the value was 97%; for `Nc1ccnc(N2CCC(CCOc3cc(C(F)(F)F)nc4c(C(F)(F)F)cccc34)CC2)c1`, 17%.
The compound `O=C(O)C(F)(F)F.c1cc(CN2CCN(CCN3CCOCC3)CC2)cc(-c2cccc(-c3nc4ccccc4[nH]3)c2)c1` gave an Inhibition of 100%.

Another experiment deals with HepG2. The experiment can be described thus: GSK_TCMDC: Percent inhibition of human HepG2 cell line. Test compounds present at 10uM. The experiment is classed as functional.
In the case of `COc1ccc(CNCc2ccsc2)cc1-c1ccc(S(=O)(=O)NCCN2CCCC2)s1.O=C(O)C(F)(F)F`, the Inhibition is 39%.
Same read-out and setting: the value for `N=C(NCc1ccccc1)Nc1nc(-c2ccc(OCCCn3ccnc3)cc2)cs1` was 10%.
The compound `CC(=O)Nc1ccc(CN(C)C2CCN(c3cc(NC(=O)c4cccc(C)c4)ccn3)CC2)cc1.O=C(O)C(F)(F)F` displayed an Inhibition of 0%.
Same read-out and setting: the value for `Cl.O=C(NC1CCC(CCN2Cc3ccc(Br)cc3C2)CC1)c1cccc(-c2cccnc2)c1` (stereo not given) was 14%; that for `O=C(Nc1cccc(Oc2ccccc2)c1)N[C@H]1CCN(Cc2ccc(OCCCN3CCCCC3)cc2)C1` was 94%; that for `Cc1cc(NS(=O)(=O)c2cccc(C(C)N3CCC(N4CCCC4)CC3)c2)ccc1C(C)C` (stereo not given) was 30%.
The same measure, in the same setting: the value for `[O-][s+]1c(Cl)c(-c2ccc(Cl)cc2)c2ccc(Cl)cc21` (stereo not given) was 33%; that for `Cc1ccc(C(=O)Nc2ccc(C)c(OC3CCN(Cc4ccco4)C3)c2)cc1.O=C(O)C(F)(F)F` (stereo not given) was 10%; that for `CCCCN(CCCC)CCNC(=O)c1ccc(-c2nc3cc(Cl)ccc3[nH]2)c(OCC)c1` was 0%.
In turn, `CN(C(=O)Nc1ccc(F)cc1)C1CCN(CCCCCNC(=O)/C=C/c2ccc(Cl)c(Cl)c2)CC1` had an Inhibition of 38%.
As to `N#CC(c1ccc(Cl)cc1)c1ccc2c(C(F)(F)F)cc(C(F)(F)F)nc2n1` (stereo not given), the Inhibition was 68%.
With `CC(C)CNc1c2c(nc3cnn(-c4c5c(nc6cn[nH]c46)CCCC5)c13)CCCC2`, the Inhibition stood at 7%.
Still for that read-out and setting: the value for `C=Cc1sc(CNCCCNc2cc(=O)c3ccccc3[nH]2)c(C)c1Br` was 0%; that for `COc1ccc(Cl)cc1S(=O)(=O)Nc1cccc(CCN2CCC(N3CCCCC3)CC2)c1` was 33%; that for `Br.c1cc(Nc2nc(-c3ccc(-c4csc(Nc5ccncc5)n4)cc3)cs2)ccn1` was 91%.
The compound `C=CCNc1cc(-c2ccccn2)nc(-c2ccccn2)n1` came in with an Inhibition of 78%.
Regarding `NCC1CCCN1Cc1ccc(-c2ccc(-c3nc4cc(C(F)(F)F)ccc4[nH]3)s2)cc1.O=C(O)C(F)(F)F` (stereo not given), the Inhibition turned out to be 31%.
In turn, `COc1ccc2c(-c3ccccc3)noc2c1` had an Inhibition of 0%.
On the same count and under the same terms, for `Cl.O=c1cc(NCCCNC2CCOc3c(Cl)cc(Cl)cc32)[nH]c2ccccc12` (stereo not given) the value was 0%.
The same measure, in the same setting: for `CCOC(=O)N1CCN(CCCNc2c3ccccc3nc3ccccc23)CC1.Cl` the value was 5%.
Still for that read-out and setting: for `Cn1cnc(CCNC(=O)c2ccc(-c3cccc(-c4nc5cc(F)ccc5[nH]4)c3)cc2)c1` the value was 23%; for `NC(=O)c1ccccc1OCC(=O)Nc1ccc(-c2cccc(-c3nc4cc(C(F)(F)F)ccc4[nH]3)c2)cc1`, 51%; for `COc1cc2nc(NCc3ccccc3)nc(NCc3ccccc3)c2cc1OC`, 66%.
For `CC(C)(C)CCN1CCC(CNC(=O)c2cc(-c3cccc(Cl)c3)cs2)C1.O=C(O)C(F)(F)F` (stereo not given), the Inhibition is reported as 50%.
`CCOc1cc2ncnc(Nc3ccc(OCc4ccccc4Br)c(OC)c3)c2cc1OCC.Cl` displayed an Inhibition of 1%.
With `Cc1cccc(CNc2nc(C)cc(NCCC(=O)NCCOc3ccccc3)n2)c1.O=C(O)C(F)(F)F`, the Inhibition stood at 18%.
Still for that read-out and setting: the value for `O=C(O)C[C@H](NC(=O)c1cc(-c2ccc3c(c2)OCO3)no1)C(=O)O.O=C(O)C[C@H](NC(=O)c1conc1-c1ccc2c(c1)OCO2)C(=O)O` was 0%; that for `Br.CC(CON1C(N)=NC(N)=NC1(C)C)c1ccc(Cl)cc1Cl` (stereo not given) was 64%.
`CCc1cn(CCOC)c2ccc(C(=O)N[C@@H](Cc3ccccc3)[C@H](O)CNC(C)(C)CCCC(C)C)cc12.O=CO` had an Inhibition of 35%.
For `COc1cc2c(cc1OC)CC(NCCCCCCNCCc1ccc(Cl)cc1)CC2.Cl` (stereo not given), the Inhibition came out at 50%.
On the same count and under the same terms, for `COc1cccc2c(N/N=C/c3ccccc3[N+](=O)[O-])cc(C)nc12` the value was 0%; for `Cc1cc(NCCC(=O)NCCOc2ccccc2)nc(Nc2ccccc2)n1.O=C(O)C(F)(F)F`, 26%; for `COc1ccc2nc(Nc3nc(-c4ccccn4)cs3)sc2c1`, 40%.
Still for that read-out and setting: the value for `COc1ccc(NC(=O)[C@H](Cc2ccccc2)Nc2cc(C)nc(NCCc3ccccn3)n2)cc1.O=C(O)C(F)(F)F` was 0%; that for `O=C(Nc1ccc2ccccc2n1)c1ccccc1-c1ccccc1` was 14%.
The same measure, in the same setting: for `CO/C(=C\C=C\c1cc2cc(Cl)c(Cl)cc2[nH]1)C(=O)NCCCN1CC(C)N(C)CC1C` (stereo not given) the value was 38%; for `COc1ccc2nccc([C@@H](O)CN3CCC(NC(=O)c4nc(Cl)c(Cl)c(N)c4Cl)CC3)c2c1.CS(=O)(=O)O`, 16%; for `C[C@H](NC(=O)c1cc(-c2ccc(C(C)(C)C)cc2)no1)C(=O)O.C[C@H](NC(=O)c1conc1-c1ccc(C(C)(C)C)cc1)C(=O)O`, 31%.
As for `Nc1ccnc(N2CCC(CCOc3cc(C(F)(F)F)nc4c(C(F)(F)F)cccc34)CC2)c1`, the Inhibition is on record as 35%.
The same measure, in the same setting: for `O=C(O)C(F)(F)F.c1cc(CN2CCN(CCN3CCOCC3)CC2)cc(-c2cccc(-c3nc4ccccc4[nH]3)c2)c1` the value was 29%.
